Compound activity deposited in PubChem BioAssay by National Center for Advancing Translational Sciences (NCATS).
Rows were chosen to be rich in hits. Some 7.9% of all compounds tested hit in one or more screens of this group.
MCF10A rerep: DNA re-replication induction in MCF 10a cells; MCF 10A DNA re-replication, Hoechst nuclear intensity, 48 h; Potency, µM (titrated, usually from 46.1 µM), without a hit: at the highest dose activity, positive = re-replication, hits mostly activators; AID 624296; hit rate 2.9% among 350,000; also: % of control where 0% means no effect; nearly all actives have a fitted effect of over 50% in size
HT1080-NT tox: kills 2HG-producing HT-1080-NT fibrosarcoma cells. HT-1080-NT fibrosarcoma viability, CellTiter-Glo ATP luminescence, 48 h. Potency, µM (highest dose often 46.1 µM), for inactives: top-dose activity, negative = less viability, hits mostly cytotoxic. hit rate 1.6% among 360,000. AID 686970;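 also: NT is the 2HG producing partner of a matched IDH1 knockdown line; 0% = DMSO-treated cells and -100% = media-only wells without cells; nearly all actives have a fitted effect of over 55% in size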
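Toxicity toward the 2HG-producing NT line was scored as %Activity, normalised to DMSO and no-cell wells, from CellTiter-Glo luminescence after 48 hours' treatment.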
KB-V1 MDR tox: KB-V1 MDR subline cytotoxicity; Potency, µM (highest dose often 46.1 µM), most hits filed as cytotoxic; hit rate 3.4% among 400,000; KB-V1 MDR cells viability, CellTiter-Glo, 72 h; also: % is scaled to controls: 0 for no effect and ±100 for the full control effect; nearly all actives have a fitted effect of over 60% in size
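qHTS viability screen in drug-selected KB-V1 MDR cells: 72 h compound treatment at 37 degrees C, ATP luminescence end point.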
SW480 rerep: DNA re-replication induction in SW480 cells | Potency, µM (top dose mostly 46.1 µM), for the others: at the top dose re-replication activation, most hits filed as activators | hit rate 1.8% among 340,000 | SW480 DNA re-replication, Hoechst DNA content imaging, 48 h | AID 624297; also: % of control where 0% means no effect; nearly all actives have a fitted effect of over 55% in size
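Image-based read-out: total Hoechst fluorescence of nuclei (405 nm excitation, 500-530 nm emission), with hits raising the fraction of high-intensity nuclei. SW480 colon cells incubated 48 hr with compounds at 37 C.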
HT1080 IDH1KD tx: HT-1080 IDH1 knockdown cell toxicity (counter line); HT-1080 IDH1 knockdown viability, ATP luminescence, 48 h; Potency, µM (doses to about 46.1 µM), for inactives: at the top dose activity, negative = toxicity, actives largely listed as cytotoxic; hit rate 2% among 360,000; AID 686971;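 also: 0% = DMSO wells and -100% = cell-free medium wells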
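After a 2 h attachment period, IDH1KD HT-1080 cells took pin-transferred compound for 48 h at 37 °C; ATP-based luminescence after 10 min room-temperature reagent incubation reported viability.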
KB-3-1 tox: kills parental KB-3-1 adenocarcinoma cells; Potency, µM (doses to about 46.1 µM), actives largely listed as cytotoxic; KB-3-1 viability, CellTiter-Glo ATP luminescence, 72 h; hit rate 1.4% among 400,000; AID 1347075; also: % is scaled to controls: 0 for no effect and ±100 for the full control effect; nearly all actives have a fitted effect of over 60% in size
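Cells are dispensed, compounds pinned in, plates held at 37 °C for 72 h, then CellTiter-Glo is added and luminescence read after 10 minutes. Cell line: parental KB-3-1 in phenol-red-free DMEM, 10% FBS.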
Starred values were filed as active, the others as inactive; i = inactive; ? = inconclusive; / = not tested or not shown; ! = not active in a repeat; [ ] = dose if it differs, or a comment. Calls follow the shape of the dose curve; as a rule, active = well fitted curve in the direction sought with a large enough effect; inconclusive = small, poorly fitted or top-dose-only effect, or another doubt; inactive = no such curve, though single readings can be large; an effect the other way counts as inactive or inconclusive. Potency is read from the fitted curve at half-maximal effect.

SMILES	MCF10A rerep	HT1080-NT tox	KB-V1 MDR tox	SW480 rerep	HT1080 IDH1KD tx	KB-3-1 tox
O=C(Nc1cccc(Cl)c1)Nc1csc([N+](=O)[O-])c1	?	21µM*	?	?	7.3µM*	?
CNC[C@H](CC1CCCCC1)NC[C@H](Cc1ccccc1)NCCC12CC3CC(CC(C3)C1)C2	?	21µM*	18µM*	-5%	?	?
CN(C)S(=O)(=O)c1cccc(NC(=O)COc2ccc(S(=O)(=O)N3CCOCC3)cc2Cl)c1	-1%	-10%	i	-7%	-16%	i
O=C1C(Cl)=C(NCCCN2CCOCC2)C(=O)c2ccccc21	?	-18%	?	?	?	i
O=C(Nc1ccc(Cl)cc1C(F)(F)F)C(Sc1nnc(-c2cccs2)o1)c1ccccc1 (centres undefined)	1.6µM*	?	15µM*	/	10µM*	?
CCOC(=O)c1ccc(NC(=O)C2(N3C(=O)c4ccccc4C3=O)CCCC2)cc1	1%	4%	?	1%	9%	i
CC(=O)Nc1ccc(NC(=O)Cn2c(=O)n(-c3ccccc3)c(=O)c3oc4ccccc4c32)cc1	-5%	10%	i	-7%	5%	i
N#CNC(=Nc1cccc(F)c1)SCc1ccccc1F	4.6µM*	-7%	?	3%	-9%	i
N#Cc1ccc(/C=N/NC(=O)c2cc(-c3cccs3)nc3ccccc23)cc1	21µM*	?	i	?	10µM*	?
COc1ccc(CCn2c(=O)c3cccnc3n(Cc3cccc([N+](=O)[O-])c3)c2=O)cc1OC	12%	-11%	i	1%	17%	?
O=C(c1ccccc1Cl)N1CCc2ccccc2C1	5%	-1%	i	-7%	-6%	i
CCCCOc1ccc(C(=O)NCCN2CCC(n3c(=O)[nH]c4ccccc43)CC2)cc1	/	?	?	/	16µM*	i
CCOCC(O)CNc1ccccc1 (centres undefined)	-3%	10%	i	-5%	17%	i
COc1ccc(-c2cn(Cc3cccc(OC)c3)nn2)cc1	16%	10%	10µM*!	-9%	12%	?
Cc1ccc(C2CC(c3ccco3)=NN2S(C)(=O)=O)cc1 (centres undefined)	-1%	16%	i	1%	24%	i
Cc1cccc2c(=O)cc(C(F)(F)F)[nH]c12	13%	?	i	-1%	?	i
O=C(Cc1ccc(Cl)cc1)Nc1ccccc1C(=O)N1CCCC1	-3%	-4%	i	-3%	0%	i
Cc1cccc(-n2cc(-c3ccccc3)c3c(N4CCOCC4)ncnc32)c1	?	21µM*	?	29%	13µM*	i
CC1(C(=O)OCC(=O)NC(=O)NCc2ccccc2)CC1(Cl)Cl (centres undefined)	1%	12%	?	-4%	13%	i
c1ccc(C2[C@H]3CN(Cc4cccnc4)[C@H](c4ccccc4)C34CC2(c2cccnc2)C4)cc1 (some centres undefined)	?	?	21µM*	-12%[9.22 µM]	?	?
N#Cc1ccc(/C=C\c2nccc3c2[nH]c2ccccc23)cc1	?	29µM*	i	2.1µM*	15µM*	i
CC(OC(=O)C1CCCCC1)c1nc2ccccc2[nH]1 (centres undefined)	-1%	-1%	21µM*	-8%	4%	i
N#Cc1ccccc1OCCCNC1CCCC1	-4%	15%	i	6%	2%	i
CN(C)c1ccnc2sc(C(=O)NCc3ccccc3)c(N)c12	0%	?	i	0%	2%[9.24 µM]	i
O=C(O)COc1cnc2ccccc2n1	-2%	-1%	?	-3%	2%	i
SMILES	MCF10A rerep	HT1080-NT tox	KB-V1 MDR tox	SW480 rerep	HT1080 IDH1KD tx	KB-3-1 tox
CN(C)S(=O)(=O)c1ccc(N2CCCC2)c(C(=O)NCC2CCCO2)c1 (centres undefined)	1%	2%	i	-9%	3%	i
Cc1cc(C)cc(Nc2ccc([N+](=O)[O-])nc2[N+](=O)[O-])c1	-2%	2%	i	13%	14%	i
Cc1cc(C)n2nc(SCC(=O)Nc3ccc(F)cc3[N+](=O)[O-])nc2n1	1%	1%	21µM*	-3%	0%	i
Cc1cccc(N/C=C/c2onc(C)c2[N+](=O)[O-])c1	36%	-7%	i	0%[9.22 µM]	-5%	?
O=C(NCCC(=O)N1CCN(c2ccccc2O)CC1)c1ccc(Br)cc1	4%	-1%	i	-2%	-1%	i
COc1ccc(F)cc1-c1cc(NC=O)c2ncc(-c3cc(OC)c(OC)c(OC)c3)n2c1	/	?	6.5µM*	/	?	?
COCC(=O)Nc1ccc(N2CCOCC2)c(S(=O)(=O)Nc2ccccc2OC)c1	2%	-4%	?	5%	-5%	?
FC(F)(F)c1cccc(/C=N/NC(=S)NC2CCCCC2)c1	?	?	i	-6%	?	i
Cc1cccc(N(C(=O)c2nsc(Cl)c2Cl)C(C(=O)NC2CCCC2)c2ccc(O)cc2)c1C (centres undefined)	17%	-2%	21µM*	?	-14%	?
Cc1ccc(OCCNS(=O)(=O)c2ccc(N3CCCC3=O)cc2)cc1C	20%	?	16µM*	?	-2%	?
COc1ccc(-c2cc3c(=O)n(CC(=O)Nc4ccc(C(C)=O)cc4)ncn3n2)cc1	-2%	-3%	i	-3%	-3%	i
Cc1nc([N+](=O)[O-])c(Br)n1CC(=O)c1ccccc1	?	?	i	?	?	i
COc1ccc(OC)c(C(=O)c2ccc(C(=O)c3cc(OC)ccc3OC)cc2)c1	-14%	-4%	i	-1%	0%	i
COc1ccccc1-c1c(-c2ccc(O)cc2O)n[nH]c1C(F)(F)F	-3%	-5%	i	-3%	-20%	i
O=C(CSC1=NCCS1)NCc1ccco1	23µM*	3%	i	?	0%	i
